# Data: PubChem BioAssay (EPA / NIEHS)
# Records with an inconclusive call do not appear. Some structures have more than one record in an assay (separate samples or runs), and their calls can disagree. Active and inactive are the calls of the source. How the source made its calls, unless noted: active means hit-call score of the fitted dose curve at least 0.9, where 1 is the maximum; inconclusive means response in the unintended direction; inactive means score below 0.9.
# Key:
# [1] = target: Bile acid receptor (Homo sapiens) (UniProt Q96RI1); assay: OT_FXR_FXRSRC1_0480: Odyssey Thera (OT) 8-hour HEK293T Protein-Complementation Assay for Farnesoid X receptor/SRC-1 Co-activator (AID 2283383)
# Bile acid receptor (Homo sapiens), sequence (Q96RI1 whole entry, looked up): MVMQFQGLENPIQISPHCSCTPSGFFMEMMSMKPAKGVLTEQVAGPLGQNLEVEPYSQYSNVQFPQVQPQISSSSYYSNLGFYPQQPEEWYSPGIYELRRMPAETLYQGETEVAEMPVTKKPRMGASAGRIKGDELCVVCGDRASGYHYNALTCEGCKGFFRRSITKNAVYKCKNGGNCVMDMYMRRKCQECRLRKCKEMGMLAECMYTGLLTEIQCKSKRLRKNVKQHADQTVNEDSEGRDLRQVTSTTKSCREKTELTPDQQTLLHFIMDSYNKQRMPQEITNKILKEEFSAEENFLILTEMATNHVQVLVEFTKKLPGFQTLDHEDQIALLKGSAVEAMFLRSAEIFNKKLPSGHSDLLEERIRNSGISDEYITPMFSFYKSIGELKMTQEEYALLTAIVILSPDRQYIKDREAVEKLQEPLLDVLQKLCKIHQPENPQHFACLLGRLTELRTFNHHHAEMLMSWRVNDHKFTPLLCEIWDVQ
# How it was run: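 Readings were taken 8 h after dosing HEK293T cells in a split-reporter complementation format pairing FXR with SRC-1. Increased fluorescence relative to DMSO-treated wells defined activity.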
# [2] = target: Bile acid receptor (Homo sapiens) (UniProt Q96RI1); assay: OT_FXR_FXRSRC1_1440: Odyssey Thera (OT) 24-hour HEK293T Protein-Complementation Assay for Farnesoid X receptor/SRC-1 Co-activator (AID 2283384)
# How it was run: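 Single endpoint, analysed for increased fluorescence against DMSO controls. HEK293T cells carrying FXR and SRC-1 linked to complementary reporter halves were exposed to chemicals for 24 h before reading.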
# [3] = target: Peroxisome proliferator-activated receptor gamma (Homo sapiens) (UniProt P37231); assay: OT_PPARg_PPARgSRC1_0480: Odyssey Thera (OT) 8-hour Protein-Complementation Assay for Peroxisome Proliferator-activated Receptor Gamma / SRC-1 Co-activator (AID 2283387);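 further: nuclear to cytoplasmic split Venus YFP fluorescence ratio reporting PPARg SRC-1 interaction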
# Peroxisome proliferator-activated receptor gamma (Homo sapiens), sequence (P37231 whole entry, looked up, the tested form may be a part): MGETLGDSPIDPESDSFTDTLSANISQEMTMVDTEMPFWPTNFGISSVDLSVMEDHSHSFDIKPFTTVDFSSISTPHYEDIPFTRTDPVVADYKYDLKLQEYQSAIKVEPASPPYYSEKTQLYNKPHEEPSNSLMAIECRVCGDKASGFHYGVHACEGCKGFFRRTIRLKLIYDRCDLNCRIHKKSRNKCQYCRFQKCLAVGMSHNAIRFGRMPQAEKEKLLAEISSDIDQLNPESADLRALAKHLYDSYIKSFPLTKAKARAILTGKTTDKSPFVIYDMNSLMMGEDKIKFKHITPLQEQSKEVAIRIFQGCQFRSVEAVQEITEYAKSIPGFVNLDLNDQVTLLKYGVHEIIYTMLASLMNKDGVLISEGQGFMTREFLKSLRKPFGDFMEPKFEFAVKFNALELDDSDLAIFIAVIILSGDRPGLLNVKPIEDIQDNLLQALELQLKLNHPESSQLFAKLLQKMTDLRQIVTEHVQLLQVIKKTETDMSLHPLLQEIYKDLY
# How it was run: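 Protein-fragment complementation of split Venus YFP reports PPARg/SRC-1 interaction in HEK293T (transfected 48 h before treatment), exposed 8 h. Readout: N/C fluorescence ratio at 488 nm from imaging, Draq5 for segmentation, positive fit relative to DMSO.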
# [4] = target: Peroxisome proliferator-activated receptor gamma (Homo sapiens) (UniProt P37231); assay: OT_PPARg_PPARgSRC1_1440: Odyssey Thera (OT) 24-hour Protein-Complementation Assay for Peroxisome Proliferator-activated Receptor Gamma/ SRC-1 Co-activator (AID 2283388);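 further: nuclear to cytoplasmic ratio of reconstituted Venus YFP fluorescence in fixed imaged cells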
# How it was run: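 Readout is the 488 nm N/C fluorescence ratio from fixed, Draq5-stained HEK293T cells after 24 h compound exposure. Cells carried transiently transfected PPARg and SRC-1 fused to Venus fragments, transfected 48 h before treatment.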
# [5] = target: Retinoic acid receptor RXR-alpha (Homo sapiens) (UniProt P19793); assay: OT_NURR1_NURR1RXRa_0480: Odyssey Thera (OT) 8-hour HEK293T Protein Complementation Assay for Nurr1/retinoid X receptor (RXR) (AID 2283385)
# Retinoic acid receptor RXR-alpha (Homo sapiens), sequence (P19793 whole entry, looked up, the tested form may be a part): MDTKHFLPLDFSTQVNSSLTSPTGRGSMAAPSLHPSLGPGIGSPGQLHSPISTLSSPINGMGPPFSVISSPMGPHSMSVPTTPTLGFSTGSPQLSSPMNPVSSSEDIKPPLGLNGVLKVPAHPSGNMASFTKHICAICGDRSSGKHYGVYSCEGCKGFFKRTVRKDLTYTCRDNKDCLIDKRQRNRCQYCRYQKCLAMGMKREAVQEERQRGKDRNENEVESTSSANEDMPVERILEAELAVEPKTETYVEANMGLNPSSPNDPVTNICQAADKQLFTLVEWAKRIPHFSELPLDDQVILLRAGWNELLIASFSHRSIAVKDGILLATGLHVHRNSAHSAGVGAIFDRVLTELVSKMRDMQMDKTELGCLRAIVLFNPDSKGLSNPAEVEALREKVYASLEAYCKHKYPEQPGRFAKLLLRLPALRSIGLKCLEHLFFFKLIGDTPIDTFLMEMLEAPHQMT
# How it was run: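 Gain in fluorescent complementation signal over DMSO, measured 8 hours after chemical dosing of human kidney HEK293T cells, indicated enhanced Nurr1–RXRα association.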
# [6] = target: Retinoic acid receptor RXR-alpha (Homo sapiens) (UniProt P19793); assay: OT_NURR1_NURR1RXRa_1440: Odyssey Thera (OT) 24-hour HEK293T Protein Complementation Assay for Nurr1/retinoid X receptor (RXR) (AID 2283386)
# How it was run: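 Cell-based binding reporter: HEK293T cells, 24 h exposure, fluorescence-detected fragment complementation, DMSO as baseline.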
# [7] = CEETOX_H295R_OHPROG: CeeTox H295R High-throughput Steroidogenesis Assay for OH-Progesterone (OHPROG) (AID 2283435; active means hit-call score of the fitted dose curve at least 0.9, where 1 is the maximum; inactive means score below 0.9;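 on AC50: 17alpha-hydroxyprogesterone secreted into medium measured by HPLC-MS/MS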); conditions: actives raise or lower the signal
# How it was run: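 Human adrenocortical H295R cells, passage 10 or lower, were treated with chemical for 48 h after forskolin priming, and hormone output in the medium was quantified by LC-MS/MS.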
# [8] = CEETOX_H295R_ANDR: CeeTox H295R High-throughput Steroidogenesis Assay for Androstenedione (ANDR) (AID 2283436; active means hit-call score of the fitted dose curve at least 0.9, where 1 is the maximum; inactive means score below 0.9); conditions: actives raise or lower the signal
# How it was run: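 Medium from 48 h chemical-treated H295R adrenal cells was extracted with MTBE and androstenedione measured by LC-MS/MS. Activity was fit in both directions relative to DMSO. Cytotoxic concentrations were re-tested after dilution until MTT viability reached ≥70%.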
# [9] = CEETOX_H295R_11DCORT: CeeTox H295R High-throughput Steroidogenesis Assay for 11-Deoxycortisol (11DCORT) (AID 2283432; active means hit-call score of the fitted dose curve at least 0.9, where 1 is the maximum; inactive means score below 0.9;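 on AC50: 11-deoxycortisol secreted into the medium measured by LC-MS/MS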); conditions: actives raise or lower the signal
# How it was run: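 Human adrenal H295R cells were prestimulated with 10 uM forskolin for 48 h, then exposed to test chemical (0.1% DMSO final) for 48 h. Medium 11-deoxycortisol was quantified by MTBE extraction and HPLC-MS/MS; bidirectional fitting relative to DMSO.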
# [10] = CEETOX_H295R_CORTIC: CeeTox H295R High-throughput Steroidogenesis Assay for Corticosterone (CORTIC) (AID 2283437; active means hit-call score of the fitted dose curve at least 0.9, where 1 is the maximum; inactive means score below 0.9); conditions: actives raise or lower the signal
# How it was run: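 Medium corticosterone was quantified by tandem mass spectrometry following 48 hours of chemical exposure (0.1% DMSO) in human H295R cells previously stimulated 48 hours with 10 uM forskolin. Viability checked by MTT; chemicals diluted and retested when viability fell below 70%.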
smiles,measurement,setting,value
CCOC(=O)NCCOc1ccc(Oc2ccccc2)cc1,AC50,[1],11.7 µM (active)
same,AC50,[2],12.1 µM (active)
same,outcome,[3],inactive
same,outcome,[4],inactive
COC(=O)CSc1cc(N=c2sc(=O)n3n2CCCC3)c(F)cc1Cl,outcome,[1],inactive
same,outcome,[5],inactive
same,outcome,[3],inactive
same,outcome,[4],inactive
O=C(O)C1(C(=O)Nc2ccc(Cl)cc2Cl)CC1,outcome,[1],inactive
same,outcome,[2],inactive
same,outcome,[3],inactive
same,outcome,[4],inactive
O=C(c1ccccc1)C1CCCCC1,outcome,[1],inactive
same,outcome,[2],inactive
same,outcome,[3],inactive
same,outcome,[4],inactive
CCN(CC)C(=O)c1cccc(C)c1,outcome,[1],inactive
same,outcome,[6],inactive
same,outcome,[3],inactive
same,outcome,[4],inactive
CCCCOCCOCCOCc1cc2c(cc1CCC)OCO2,AC50,[1],33.1 µM (active)
same,outcome,[2],inactive
same,outcome,[5],inactive
same,outcome,[3],inactive
same,outcome,[4],inactive
same,outcome,[7],inactive
same,outcome,[8],inactive
C#CCOC(=O)[C@@H](C)Oc1ccc(Oc2ncc(Cl)cc2F)cc1,outcome,[1],inactive
same,outcome,[2],inactive
same,outcome,[3],inactive
same,outcome,[4],inactive
same,AC50,[9],9.92 µM (active)
same,AC50,[7],9.84 µM (active)
same,outcome,[10],inactive
CCNc1nc(N)nc(Cl)n1,outcome,[5],inactive
same,outcome,[6],inactive
same,outcome,[7],inactive
c1ccc2[nH]c(-c3cscn3)nc2c1,outcome,[1],inactive
same,outcome,[2],inactive
same,outcome,[3],inactive
same,outcome,[4],inactive
same,outcome,[9],inactive
same,outcome,[7],inactive
same,outcome,[8],inactive
same,outcome,[10],inactive
CCCCOC(=O)C(C)Oc1ccc(Oc2ccc(C(F)(F)F)cn2)cc1 (configuration not stated),outcome,[1],inactive
same,outcome,[2],inactive
same,outcome,[3],inactive
same,outcome,[4],inactive
CCC(C)OC(=O)N1CCCCC1CCO (configuration not stated),outcome,[1],inactive
same,outcome,[2],inactive
same,outcome,[3],inactive
same,outcome,[4],inactive
C[C@]12C[C@H](O)[C@H]3[C@@H](CCC4=CC(=O)CC[C@@]43C)[C@@H]1CC[C@@H]2C(=O)CO,AC50,[1],32.3 µM (active)
same,outcome,[1],inactive
same,AC50,[2],16.8 µM (active)
same,outcome,[2],inactive
same,outcome,[3],inactive
same,outcome,[4],inactive
same,AC50,[9],34.4 µM (active)
same,AC50,[7],72.2 µM (active)
same,AC50,[10],1.04 µM (active)
